# Assay results as given in publication PMC7862700, “An all-to-all approach to the identification of sequence-specific readers for epigenetic DNA modifications on cytosine”.
# How the values were obtained:
# Test in all cases: DAPPL (digital affinity profiling via proximity ligation, sequencing); 10 mM Tris-HCl pH 7.5, 50 mM NaCl, 1 mM DTT, 4% glycerol, room temperature, 30 min; GST-TFs on glutathione beads, 16-mer random dsDNA library, 0.1% formaldehyde crosslink after washing; high values mean tight binding
# FEV = molecular target: T1, FEV (Homo sapiens, UniProt Q99581 1-238); conditions: protein: recombinant; tags: N-terminal GST; dsDNA, one strand shown
# T1 sequence: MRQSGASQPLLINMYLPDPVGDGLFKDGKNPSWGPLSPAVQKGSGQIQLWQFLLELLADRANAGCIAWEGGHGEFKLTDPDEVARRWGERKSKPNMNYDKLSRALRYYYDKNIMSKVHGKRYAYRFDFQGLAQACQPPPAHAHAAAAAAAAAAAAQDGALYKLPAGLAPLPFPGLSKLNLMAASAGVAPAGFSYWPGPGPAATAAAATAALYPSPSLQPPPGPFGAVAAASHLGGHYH
# How it was run: (§1)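 Binding signal is given per hexamer as its read frequency for a factor divided by its frequency in the tag-only sample. GST-fused human transcription factors were expressed in yeast, captured on glutathione beads, barcoded with DNA and pooled with that sample, then incubated with 200 nmole of a 16-mer random double-stranded DNA library in Tris/NaCl/DTT/glycerol buffer for 30 min at room temperature. The pools were then washed, crosslinked, proximity-ligated, amplified by PCR and sequenced on an Illumina NextSeq500.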
# ETV5 = ETV5 (Homo sapiens, UniProt P41161 1-510); conditions: protein: recombinant; tags: N-terminal GST; dsDNA, one strand shown
# How it was run: as §1
# HSF1 = HSF1 (Homo sapiens, UniProt Q00613 1-529); conditions: protein: recombinant; tags: N-terminal GST; chain copies: 3; dsDNA, one strand shown
# How it was run: as §1
# SPIC = molecular target: T2, SPIC (Homo sapiens, UniProt Q8N5J4 1-248); conditions: protein: recombinant; tags: N-terminal GST; dsDNA, one strand shown
# T2 sequence: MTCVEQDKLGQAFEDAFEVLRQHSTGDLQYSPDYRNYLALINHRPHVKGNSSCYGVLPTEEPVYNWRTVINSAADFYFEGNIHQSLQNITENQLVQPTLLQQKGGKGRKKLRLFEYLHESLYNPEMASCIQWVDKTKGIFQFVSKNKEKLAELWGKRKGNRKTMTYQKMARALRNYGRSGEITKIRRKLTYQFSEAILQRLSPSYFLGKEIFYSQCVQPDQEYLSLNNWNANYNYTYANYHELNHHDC
# How it was run: as §1
# ELF4 = ELF4 (Homo sapiens, UniProt Q99607 1-663); conditions: protein: recombinant; tags: N-terminal GST; dsDNA, one strand shown
# How it was run: as §1
# ELK4 = molecular target: T3, ELK4 (Homo sapiens, UniProt P28324-2 1-405); conditions: protein: recombinant; tags: N-terminal GST; dsDNA, one strand shown
# T3 sequence: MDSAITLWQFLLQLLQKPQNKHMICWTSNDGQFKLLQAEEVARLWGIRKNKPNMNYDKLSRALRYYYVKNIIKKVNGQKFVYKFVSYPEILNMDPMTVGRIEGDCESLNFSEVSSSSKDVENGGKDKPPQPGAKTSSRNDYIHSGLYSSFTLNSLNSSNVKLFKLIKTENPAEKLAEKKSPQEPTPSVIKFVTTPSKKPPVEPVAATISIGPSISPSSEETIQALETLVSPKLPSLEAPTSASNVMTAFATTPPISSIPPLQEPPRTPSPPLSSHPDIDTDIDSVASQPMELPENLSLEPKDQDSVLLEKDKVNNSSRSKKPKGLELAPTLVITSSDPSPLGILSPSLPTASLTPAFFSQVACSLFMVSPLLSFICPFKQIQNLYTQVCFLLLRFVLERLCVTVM
# How it was run: as §1
# ETV2 = molecular target: T4, ETV2 (Homo sapiens, UniProt O00321 1-342); conditions: protein: recombinant; tags: N-terminal GST; dsDNA, one strand shown
# T4 sequence: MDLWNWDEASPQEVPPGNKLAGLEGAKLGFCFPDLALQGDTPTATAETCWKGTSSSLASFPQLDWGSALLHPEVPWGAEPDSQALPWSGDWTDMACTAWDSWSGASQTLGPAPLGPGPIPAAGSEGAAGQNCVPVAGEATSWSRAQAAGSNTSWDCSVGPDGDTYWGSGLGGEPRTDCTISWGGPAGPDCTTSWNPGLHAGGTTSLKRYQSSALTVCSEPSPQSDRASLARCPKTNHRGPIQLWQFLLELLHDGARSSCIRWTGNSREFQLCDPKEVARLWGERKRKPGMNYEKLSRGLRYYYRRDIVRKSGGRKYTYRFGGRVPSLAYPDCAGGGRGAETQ
# How it was run: as §1
# ELF3 = molecular target: T5, ELF3 (Homo sapiens, UniProt P78545 1-371); conditions: protein: recombinant; tags: N-terminal GST; dsDNA, one strand shown
# T5 sequence: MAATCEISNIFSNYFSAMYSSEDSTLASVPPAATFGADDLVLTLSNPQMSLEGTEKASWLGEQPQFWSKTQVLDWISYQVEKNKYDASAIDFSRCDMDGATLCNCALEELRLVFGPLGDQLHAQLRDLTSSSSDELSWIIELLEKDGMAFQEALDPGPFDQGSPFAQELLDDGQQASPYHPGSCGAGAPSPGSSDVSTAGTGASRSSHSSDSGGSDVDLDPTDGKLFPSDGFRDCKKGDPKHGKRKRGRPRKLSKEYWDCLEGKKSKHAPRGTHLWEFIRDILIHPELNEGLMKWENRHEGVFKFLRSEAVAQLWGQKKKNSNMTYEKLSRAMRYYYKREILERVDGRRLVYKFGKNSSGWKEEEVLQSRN
# How it was run: as §1
# CRX = CRX (Homo sapiens, UniProt O43186 1-299); conditions: protein: recombinant; tags: N-terminal GST; dsDNA, one strand shown
# How it was run: as §1
# ETV1 = ETV1 (Homo sapiens, UniProt P50549 1-477); conditions: protein: recombinant; tags: N-terminal GST; dsDNA, one strand shown
# How it was run: as §1
# ERF = molecular target: T6, ERF (Homo sapiens, UniProt P50548 1-548); conditions: protein: recombinant; tags: N-terminal GST; dsDNA, one strand shown
# T6 sequence: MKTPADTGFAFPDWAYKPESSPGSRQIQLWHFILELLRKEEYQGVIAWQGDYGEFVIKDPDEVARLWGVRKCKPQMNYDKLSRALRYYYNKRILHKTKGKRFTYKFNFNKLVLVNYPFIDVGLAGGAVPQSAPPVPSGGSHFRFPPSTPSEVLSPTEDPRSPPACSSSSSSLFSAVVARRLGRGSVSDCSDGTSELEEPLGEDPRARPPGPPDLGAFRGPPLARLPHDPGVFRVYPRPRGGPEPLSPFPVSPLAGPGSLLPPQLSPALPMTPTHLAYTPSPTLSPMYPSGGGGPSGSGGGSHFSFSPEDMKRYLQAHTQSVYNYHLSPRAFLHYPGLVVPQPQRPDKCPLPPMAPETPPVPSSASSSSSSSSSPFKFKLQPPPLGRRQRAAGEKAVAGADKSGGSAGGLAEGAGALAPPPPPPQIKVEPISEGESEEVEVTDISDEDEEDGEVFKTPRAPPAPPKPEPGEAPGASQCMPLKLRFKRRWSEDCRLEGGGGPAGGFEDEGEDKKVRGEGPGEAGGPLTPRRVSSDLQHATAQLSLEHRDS
# How it was run: as §1
# ETV3L = molecular target: T7, ETV3L (Homo sapiens, UniProt Q6ZN32 1-361); conditions: protein: recombinant; tags: N-terminal GST; dsDNA, one strand shown
# T7 sequence: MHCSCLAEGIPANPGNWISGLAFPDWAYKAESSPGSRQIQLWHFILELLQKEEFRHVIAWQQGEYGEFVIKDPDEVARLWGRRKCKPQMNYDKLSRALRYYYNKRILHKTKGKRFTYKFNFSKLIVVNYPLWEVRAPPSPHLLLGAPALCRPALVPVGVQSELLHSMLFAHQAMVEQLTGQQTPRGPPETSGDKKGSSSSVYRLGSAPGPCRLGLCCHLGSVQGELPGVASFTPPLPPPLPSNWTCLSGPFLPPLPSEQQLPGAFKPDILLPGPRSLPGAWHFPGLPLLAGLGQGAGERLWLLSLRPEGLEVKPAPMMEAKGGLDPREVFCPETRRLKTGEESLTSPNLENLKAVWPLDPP
# How it was run: as §1
# ETS2 = molecular target: T8, ETS2 (Homo sapiens, UniProt P15036 1-469); conditions: protein: recombinant; tags: N-terminal GST; dsDNA, one strand shown
# T8 sequence: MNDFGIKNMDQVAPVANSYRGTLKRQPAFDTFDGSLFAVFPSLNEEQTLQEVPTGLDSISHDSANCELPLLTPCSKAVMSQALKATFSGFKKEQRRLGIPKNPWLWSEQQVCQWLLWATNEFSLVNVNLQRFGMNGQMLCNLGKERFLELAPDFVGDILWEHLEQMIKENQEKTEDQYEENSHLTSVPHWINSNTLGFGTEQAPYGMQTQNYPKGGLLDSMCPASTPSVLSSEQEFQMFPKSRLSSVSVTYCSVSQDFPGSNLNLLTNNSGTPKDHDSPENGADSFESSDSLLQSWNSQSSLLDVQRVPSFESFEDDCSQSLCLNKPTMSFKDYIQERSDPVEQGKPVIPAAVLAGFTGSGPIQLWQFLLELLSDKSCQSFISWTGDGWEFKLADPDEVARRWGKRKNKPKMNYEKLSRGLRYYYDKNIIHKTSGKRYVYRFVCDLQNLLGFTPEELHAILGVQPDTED
# How it was run: as §1
# SPDEF = molecular target: T9, SPDEF (Homo sapiens, UniProt O95238 1-335); conditions: protein: recombinant; tags: N-terminal GST; dsDNA, one strand shown
# T9 sequence: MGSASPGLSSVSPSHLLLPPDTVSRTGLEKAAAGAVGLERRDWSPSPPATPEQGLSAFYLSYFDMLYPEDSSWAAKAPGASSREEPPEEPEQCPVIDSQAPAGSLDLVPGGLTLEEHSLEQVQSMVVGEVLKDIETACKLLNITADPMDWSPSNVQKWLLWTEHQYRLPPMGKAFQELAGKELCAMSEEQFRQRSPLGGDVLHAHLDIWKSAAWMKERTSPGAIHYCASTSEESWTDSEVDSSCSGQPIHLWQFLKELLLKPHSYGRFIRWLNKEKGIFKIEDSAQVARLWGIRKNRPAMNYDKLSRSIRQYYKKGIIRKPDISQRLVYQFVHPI
# How it was run: as §1
# ETV7 = molecular target: T10, ETV7 (Homo sapiens, UniProt Q9Y603 1-341); conditions: protein: recombinant; tags: N-terminal GST; dsDNA, one strand shown
# T10 sequence: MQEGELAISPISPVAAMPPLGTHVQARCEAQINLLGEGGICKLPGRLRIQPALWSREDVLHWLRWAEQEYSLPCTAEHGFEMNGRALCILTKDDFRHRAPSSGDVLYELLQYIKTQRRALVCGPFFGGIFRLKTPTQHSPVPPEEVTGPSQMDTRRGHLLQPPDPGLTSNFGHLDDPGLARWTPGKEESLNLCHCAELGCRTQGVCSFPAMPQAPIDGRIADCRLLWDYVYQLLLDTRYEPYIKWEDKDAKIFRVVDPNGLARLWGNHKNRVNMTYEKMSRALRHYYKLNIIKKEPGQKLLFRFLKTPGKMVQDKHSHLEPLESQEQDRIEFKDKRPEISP
# How it was run: as §1
# ELF5 = molecular target: T11, ELF5 (Homo sapiens, UniProt Q9UKW6-2 1-255); conditions: protein: recombinant; tags: N-terminal GST; dsDNA, one strand shown
# T11 sequence: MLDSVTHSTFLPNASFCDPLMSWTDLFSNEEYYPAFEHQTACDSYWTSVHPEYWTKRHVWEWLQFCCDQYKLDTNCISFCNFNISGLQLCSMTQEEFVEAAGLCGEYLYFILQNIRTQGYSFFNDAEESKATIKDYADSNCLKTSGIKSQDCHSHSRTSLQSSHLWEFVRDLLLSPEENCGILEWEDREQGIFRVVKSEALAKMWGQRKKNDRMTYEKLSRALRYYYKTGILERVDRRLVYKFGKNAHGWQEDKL
# How it was run: as §1
# ETV3 = molecular target: T12, ETV3 (Homo sapiens, UniProt P41162-2 1-143); conditions: protein: recombinant; tags: N-terminal GST; dsDNA, one strand shown
# T12 sequence: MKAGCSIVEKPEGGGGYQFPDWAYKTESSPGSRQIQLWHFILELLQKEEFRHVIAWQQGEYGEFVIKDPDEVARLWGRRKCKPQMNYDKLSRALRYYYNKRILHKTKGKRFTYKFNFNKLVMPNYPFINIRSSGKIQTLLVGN
# How it was run: as §1
# ETV6 = ETV6 (Homo sapiens, UniProt P41212 1-452); conditions: protein: recombinant; tags: N-terminal GST; dsDNA, one strand shown
# How it was run: as §1
# Sequence of ETV5 (P41161 whole entry): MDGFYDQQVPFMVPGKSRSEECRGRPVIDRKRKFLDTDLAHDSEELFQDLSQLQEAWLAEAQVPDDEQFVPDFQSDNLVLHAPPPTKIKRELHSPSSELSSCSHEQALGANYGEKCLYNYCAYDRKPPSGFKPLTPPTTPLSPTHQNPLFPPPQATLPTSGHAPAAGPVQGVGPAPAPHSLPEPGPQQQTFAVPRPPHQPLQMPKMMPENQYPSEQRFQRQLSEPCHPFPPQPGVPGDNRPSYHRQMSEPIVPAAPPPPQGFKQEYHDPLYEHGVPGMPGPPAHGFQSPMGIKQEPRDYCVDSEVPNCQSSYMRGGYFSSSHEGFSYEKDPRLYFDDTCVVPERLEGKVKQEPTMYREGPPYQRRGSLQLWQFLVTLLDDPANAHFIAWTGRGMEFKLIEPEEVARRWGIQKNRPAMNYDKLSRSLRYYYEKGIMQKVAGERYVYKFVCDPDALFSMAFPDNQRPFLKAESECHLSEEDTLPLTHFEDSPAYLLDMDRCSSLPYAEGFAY
# Sequence of ETV1 (P50549 whole entry): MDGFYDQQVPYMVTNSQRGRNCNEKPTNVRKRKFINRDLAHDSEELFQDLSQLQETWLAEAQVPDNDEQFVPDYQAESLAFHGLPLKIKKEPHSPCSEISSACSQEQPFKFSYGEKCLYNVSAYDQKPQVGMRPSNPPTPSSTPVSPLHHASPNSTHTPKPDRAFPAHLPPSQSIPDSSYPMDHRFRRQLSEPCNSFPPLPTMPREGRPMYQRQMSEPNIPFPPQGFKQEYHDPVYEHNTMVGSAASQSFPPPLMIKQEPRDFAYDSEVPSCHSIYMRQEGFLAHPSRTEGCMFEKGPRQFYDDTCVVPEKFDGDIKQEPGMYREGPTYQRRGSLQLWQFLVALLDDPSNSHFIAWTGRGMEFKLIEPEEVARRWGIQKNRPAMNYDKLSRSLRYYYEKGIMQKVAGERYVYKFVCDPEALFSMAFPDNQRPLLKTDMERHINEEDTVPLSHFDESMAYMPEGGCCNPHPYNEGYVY
# Sequence of HSF1 (Q00613 whole entry): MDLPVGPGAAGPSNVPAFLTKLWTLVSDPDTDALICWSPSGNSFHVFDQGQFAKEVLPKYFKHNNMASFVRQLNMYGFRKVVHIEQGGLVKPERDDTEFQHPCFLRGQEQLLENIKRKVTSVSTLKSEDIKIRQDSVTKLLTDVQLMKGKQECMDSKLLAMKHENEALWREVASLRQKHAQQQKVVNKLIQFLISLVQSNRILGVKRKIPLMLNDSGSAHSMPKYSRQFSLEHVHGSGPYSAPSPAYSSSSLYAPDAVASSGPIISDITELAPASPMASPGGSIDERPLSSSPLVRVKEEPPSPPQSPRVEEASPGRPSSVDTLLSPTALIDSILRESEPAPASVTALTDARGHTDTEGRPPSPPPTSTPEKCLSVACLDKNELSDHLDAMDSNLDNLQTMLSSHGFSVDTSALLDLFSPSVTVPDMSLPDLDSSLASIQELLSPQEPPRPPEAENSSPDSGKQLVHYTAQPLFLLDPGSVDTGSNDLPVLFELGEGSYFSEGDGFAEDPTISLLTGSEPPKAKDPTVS
# Sequence of ETV6 (P41212 whole entry): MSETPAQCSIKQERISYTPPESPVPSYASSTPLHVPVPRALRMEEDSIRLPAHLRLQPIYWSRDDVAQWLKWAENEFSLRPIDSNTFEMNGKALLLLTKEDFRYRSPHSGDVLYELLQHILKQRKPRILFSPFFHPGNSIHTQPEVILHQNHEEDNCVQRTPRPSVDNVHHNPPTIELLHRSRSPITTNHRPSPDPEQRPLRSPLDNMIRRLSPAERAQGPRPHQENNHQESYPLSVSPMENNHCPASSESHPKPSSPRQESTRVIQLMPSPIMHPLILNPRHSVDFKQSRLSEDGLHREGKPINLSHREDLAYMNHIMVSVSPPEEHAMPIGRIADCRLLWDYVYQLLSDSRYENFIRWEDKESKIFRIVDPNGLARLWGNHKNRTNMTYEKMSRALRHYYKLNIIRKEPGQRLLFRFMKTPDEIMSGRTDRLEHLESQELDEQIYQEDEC
# Sequence of ELF4 (Q99607 whole entry): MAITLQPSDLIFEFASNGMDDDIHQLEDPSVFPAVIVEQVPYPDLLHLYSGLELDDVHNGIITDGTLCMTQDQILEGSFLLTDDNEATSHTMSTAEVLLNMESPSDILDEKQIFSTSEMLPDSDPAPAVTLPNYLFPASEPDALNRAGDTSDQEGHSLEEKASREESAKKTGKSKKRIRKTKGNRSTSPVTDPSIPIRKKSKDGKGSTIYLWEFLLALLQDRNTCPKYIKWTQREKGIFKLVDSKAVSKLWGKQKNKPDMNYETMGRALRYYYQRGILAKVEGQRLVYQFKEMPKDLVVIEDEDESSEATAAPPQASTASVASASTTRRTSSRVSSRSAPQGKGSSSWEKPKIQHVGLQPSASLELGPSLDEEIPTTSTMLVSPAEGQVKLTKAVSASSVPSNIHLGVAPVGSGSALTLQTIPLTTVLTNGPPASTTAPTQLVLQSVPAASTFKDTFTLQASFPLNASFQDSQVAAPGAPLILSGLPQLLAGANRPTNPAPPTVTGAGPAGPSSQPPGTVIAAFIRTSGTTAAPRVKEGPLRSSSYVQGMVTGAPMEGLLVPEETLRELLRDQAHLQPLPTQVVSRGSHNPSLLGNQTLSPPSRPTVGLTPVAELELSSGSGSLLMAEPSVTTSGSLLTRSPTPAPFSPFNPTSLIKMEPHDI
# Sequence of CRX (O43186 whole entry): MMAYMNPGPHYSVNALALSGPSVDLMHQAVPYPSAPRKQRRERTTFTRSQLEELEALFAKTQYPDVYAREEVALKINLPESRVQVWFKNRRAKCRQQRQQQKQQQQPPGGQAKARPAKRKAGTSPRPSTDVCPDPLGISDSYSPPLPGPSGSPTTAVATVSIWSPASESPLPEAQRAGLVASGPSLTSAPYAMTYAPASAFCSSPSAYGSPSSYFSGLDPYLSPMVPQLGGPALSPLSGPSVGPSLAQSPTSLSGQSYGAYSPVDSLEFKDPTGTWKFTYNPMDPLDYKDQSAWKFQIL
sequence,measurement,setting,value
AAAGAT,binding signal,FEV,"1.15 fold enrichment (6-mer frequency, TF over GST control)"
same,binding signal,ETV5,"1.25 fold enrichment (6-mer frequency, TF over GST control)"
same,binding signal,HSF1,"1.67 fold enrichment (6-mer frequency, TF over GST control)"
same,binding signal,SPIC,"1.22 fold enrichment (6-mer frequency, TF over GST control)"
same,binding signal,ELF4,"1.24 fold enrichment (6-mer frequency, TF over GST control)"
same,binding signal,ELK4,"1.24 fold enrichment (6-mer frequency, TF over GST control)"
same,binding signal,ETV2,"1.17 fold enrichment (6-mer frequency, TF over GST control)"
same,binding signal,ELF3,"1.16 fold enrichment (6-mer frequency, TF over GST control)"
same,binding signal,CRX,"1.75 fold enrichment (6-mer frequency, TF over GST control)"
same,binding signal,ETV1,"1.27 fold enrichment (6-mer frequency, TF over GST control)"
same,binding signal,ERF,"1.24 fold enrichment (6-mer frequency, TF over GST control)"
same,binding signal,ETV3L,"1.17 fold enrichment (6-mer frequency, TF over GST control)"
same,binding signal,ETS2,"1.16 fold enrichment (6-mer frequency, TF over GST control)"
same,binding signal,SPDEF,"1.23 fold enrichment (6-mer frequency, TF over GST control)"
same,binding signal,ETV7,"1.12 fold enrichment (6-mer frequency, TF over GST control)"
same,binding signal,ELF5,"1.15 fold enrichment (6-mer frequency, TF over GST control)"
same,binding signal,ETV3,"1.28 fold enrichment (6-mer frequency, TF over GST control)"
same,binding signal,ETV6,"1.17 fold enrichment (6-mer frequency, TF over GST control)"
